An excerpt weighted towards active compounds, which were near 4.2% of everything screened.
FBA Mtb inh = Mtb fructose-bisphosphate aldolase inhibition; P9WQA3; purified M. tuberculosis FBA, fluorescence read-out; inhibition, % at 1 µM; actives 2.3% (n = 360,000); AID 588726
Mtb bLac sens = beta-lactam sensitization of Mtb H37Rv; M. tuberculosis H37Rv growth with meropenem, percent inhibition; inhibition, % at 25 µM; actives 0.27% (n = 330,000); call rule not given here;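 also: growth measured after seven days incubation then overnight dye step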
GDH-TPI counter-1 = inhibits GDH-TPI coupling enzymes, artifact for Mtb FBA screen; GDH-TPI coupled enzyme counterscreen, NADH absorbance; inhibition, % at 4.8 µM; actives 1.2% (n = 360,000); AID 588335; in the data active = inhibition above about 30%
CCHF vOTU inh = blocks the CCHF virus ovarian tumor domain protease; inhibition, % at 11.5 µM; CCHFV vOTU protease, Pep-AMC fluorescence; actives 0.55% (n = 370,000); AID 651958; in the data active = inhibition above about 30%
RecA intein inh = blocks M. tuberculosis RecA intein splicing; P9WHJ3; inhibition, % (no concentration beside the values); cell-free RecA intein splicing, fluorescence; AID 2221; actives 0.75% (n = 290,000); in the data active = inhibition above about 30%; inconclusive = no clear call, values can overlap the other calls
Target sequence (P9WHJ3 whole entry, looked up): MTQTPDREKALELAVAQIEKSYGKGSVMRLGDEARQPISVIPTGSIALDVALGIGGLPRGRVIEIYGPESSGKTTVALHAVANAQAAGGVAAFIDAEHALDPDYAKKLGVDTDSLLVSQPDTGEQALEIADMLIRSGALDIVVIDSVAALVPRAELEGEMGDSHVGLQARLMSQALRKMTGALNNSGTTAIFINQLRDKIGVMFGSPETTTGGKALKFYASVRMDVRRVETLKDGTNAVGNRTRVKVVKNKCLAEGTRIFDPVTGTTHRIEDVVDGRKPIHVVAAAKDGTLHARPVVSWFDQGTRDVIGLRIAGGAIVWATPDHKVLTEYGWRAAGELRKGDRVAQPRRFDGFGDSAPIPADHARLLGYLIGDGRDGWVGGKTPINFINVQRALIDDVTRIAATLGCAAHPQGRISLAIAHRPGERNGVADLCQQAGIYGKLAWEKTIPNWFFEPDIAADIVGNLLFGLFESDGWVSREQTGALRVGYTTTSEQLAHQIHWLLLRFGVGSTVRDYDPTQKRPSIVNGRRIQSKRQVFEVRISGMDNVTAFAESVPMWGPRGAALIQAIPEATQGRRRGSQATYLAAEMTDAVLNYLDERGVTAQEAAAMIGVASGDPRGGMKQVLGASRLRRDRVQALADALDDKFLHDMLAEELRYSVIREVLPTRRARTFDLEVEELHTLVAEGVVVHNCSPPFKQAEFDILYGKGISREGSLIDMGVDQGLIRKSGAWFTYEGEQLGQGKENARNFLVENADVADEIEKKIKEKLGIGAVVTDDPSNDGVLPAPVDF
GFP chromophore = counter-screen: blocks GFP chromophore formation. cell-free GFP chromophore formation, fluorescence. EC50, µM. actives 83% (n = 2,100). shares compounds with RecA intein inh. AID 434968; call rule not given here
Mtb FBA inh conf = Mtb FBA inhibition, confirmed; actives 78% (n = 5,600); shares compounds with FBA Mtb inh; purified M. tuberculosis FBA, fluorescence read-out; inhibition, % at 1 µM
GDH-TPI counter-2 = counter-screen for M. tuberculosis FBA inhibitors: GDH-TPI coupled enzyme inhibition; inhibition, % at 1 µM; actives 81% (n = 5,600); GDH-TPI coupled enzyme counterscreen, fluorescence; shares compounds with FBA Mtb inh; in the data active = inhibition above about 10%
Of the large screens only hits and unclear results are named; the others gave an inactive call (follow-up assays come after a bar, where shown). Rule as the data show it, unless noted: active = inhibition above about 27%; inactive = the rest.

COc1ccc(C(=O)CSc2nnc(-c3ccc(C(C)(C)C)cc3)n2C)cc1	none (no result: FBA Mtb inh, Mtb bLac sens, GDH-TPI counter-1, RecA intein inh)
Nc1cc2nn(-c3ccccc3)nc2cc1Cl	FBA Mtb inh 36, RecA intein inh 63 (no result: Mtb bLac sens) | GFP chromophore 37 | Mtb FBA inh conf 109 | GDH-TPI counter-2 88
COc1cc(C2C(C#N)=C(N)Oc3n[nH]c(C)c32)cc2c1OCO2 (stereo not given)	RecA intein inh 92 | GFP chromophore 4.9
c1coc(-c2nnc3n2C2(CCCC2)Cc2ccccc2-3)c1	none
Cc1ccc(NC(=O)OC2CC3CC2[C@H]2CCCCN2C3)cc1C (stereo not given in full)	none (no result: FBA Mtb inh, Mtb bLac sens, GDH-TPI counter-1, RecA intein inh)
O=S(=O)(/C(=C/c1ccc(C(F)(F)F)cc1)c1nc2ccccc2[nH]1)c1ccccc1	RecA intein inh 64 | GFP chromophore 10
CCCCn1c(NC(=O)c2ccco2)c(S(=O)(=O)c2ccc(C)cc2)c2nc3ccccc3nc21	FBA Mtb inh 96, RecA intein inh 57 (no result: Mtb bLac sens) | GFP chromophore inconclusive | Mtb FBA inh conf 73 | GDH-TPI counter-2 47
COc1ccc(-c2cnc3nc(/N=C/N(C)C)nn3c2/N=C/N(C)C)cc1	none
COc1ccc(C=C(c2nc3ccccc3s2)c2nc3ccccc3s2)cc1O	RecA intein inh 60 | GFP chromophore inactive
O=C(NCCc1c[nH]c2ccccc12)OCc1cn(Cc2ccccc2C(F)(F)F)nn1	none (no result: FBA Mtb inh, Mtb bLac sens, GDH-TPI counter-1, RecA intein inh)
COc1ccccc1CN1CCSCC1	RecA intein inh 33 | GFP chromophore 25
O=C(CCc1ccccc1)N[C@H]1[C@H](OC(=O)c2ccco2)CCC[C@@]12C(=O)N(Cc1ccccc1)c1ccccc12	none (no result: FBA Mtb inh, Mtb bLac sens, GDH-TPI counter-1, RecA intein inh)
CCCCNC(=O)c1c(N)n(Cc2ccc3c(c2)OCO3)c2nc3ccccc3nc12	FBA Mtb inh 30, RecA intein inh 68 | GFP chromophore inactive | Mtb FBA inh conf 65 | GDH-TPI counter-2 55
CCCc1[nH][nH]c(=O)c1C(c1ccc(Cl)cc1)C(C#N)C#N (stereo not given)	RecA intein inh 70 | GFP chromophore 18
C(=N\Nc1nncc2ccccc12)/c1ccccn1	RecA intein inh 38 | GFP chromophore 10
Cc1[nH]nc2c1C(c1ccoc1)C(C#N)=C(N)O2 (stereo not given)	RecA intein inh 84 | GFP chromophore 18
COC(=O)[C@]12C[C@H](CC(=O)NCC34CC5CC(CC(C5)C3)C4)C(=O)N(Cc3ccco3)C1=C[C@H](C(C)C)O[C@@H]2C1CC1	none (no result: FBA Mtb inh, Mtb bLac sens, GDH-TPI counter-1, RecA intein inh)
COc1ccc(C2C(C#N)=C(N)Oc3n[nH]c(C)c32)cc1Cn1cc([N+](=O)[O-])cn1 (stereo not given)	RecA intein inh 76 | GFP chromophore 12
O=S1(=O)c2ccc(Br)cc2OC[C@H](Cc2ccccc2)N1Cc1cn(Cc2ccc(Br)cc2)nn1	none (no result: FBA Mtb inh, Mtb bLac sens, GDH-TPI counter-1, RecA intein inh)
Cc1ccc(S(=O)(=O)c2c(N)n(CCC(C)C)c3nc4ccccc4nc23)cc1	FBA Mtb inh 46, RecA intein inh 85 | GFP chromophore 11 | Mtb FBA inh conf 107 | GDH-TPI counter-2 80
Cn1c(CCCNC(=O)c2ccccc2)nc2ccccc21	none
COCCCNC(=O)Cn1nc(Cc2ccncc2)c2ccccc2c1=O	none (no result: FBA Mtb inh, Mtb bLac sens, GDH-TPI counter-1, RecA intein inh)
CCOc1ccc(/C=N/Nc2cc(C)nc(N3CCOCC3)n2)cc1	none
CCOc1ccc(C=Nc2cccc3ncccc23)cc1	none
Cn1cc(Cl)c(C(=O)NNC(=S)NCc2ccco2)n1	none
O=C1C=C(NCCN2CCOCC2)C(=O)c2cnccc21	RecA intein inh 96 (no result: FBA Mtb inh, GDH-TPI counter-1, CCHF vOTU inh) | GFP chromophore 1
O=C(CCl)Nc1ccc(-c2ccccc2)cc1	RecA intein inh 75.0 | GFP chromophore 23.6
COc1cc(/C=C2/SC(=S)N(CC(=O)O)C2=O)ccc1OC(=O)c1cccs1	none
CCOC(=O)c1ccc(-n2[nH]c(-c3ccccc3)cc2=O)cc1	RecA intein inh 67 | GFP chromophore 3.3
COc1cccc(CN2CCN(Cc3ccc(C#CC(C)(C)O)s3)CC2CCO)c1 (stereo not given)	RecA intein inh 77 | GFP chromophore inactive
Oc1ccc(N=Cc2ccc(O)c(O)c2)cc1	RecA intein inh 86 (no result: CCHF vOTU inh) | GFP chromophore 24

Screening data as filed in PubChem BioAssay.
